Among all 5,500 compounds or so, about 2,000 (36%) were called active. Inconclusive results (about 18%) are left out. Some of the results follow. Values without a mark were called inactive. Rule as the data show it: active = normalized growth mostly below about 0.91 (no sharp cut-off); inconclusive = no clear call, values can overlap the other calls; inactive = mostly above about 0.92.
Experiment: chemical genetic growth profiling, strain panel (AID 1159580);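 also: tested at 20 µM; growth read once vehicle control cultures reached saturation at 30 °C; 1 = growth at the plate median or of vehicle wells; lower values mean less growth of the strain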
Settings: S. cerevisiae deletion strains, growth OD
[1] = locus YDL101C, strain DUN1, stronger effect = lower value
[2] = locus YHR030C, strain SLT2, stronger effect = lower value

Nc1ccc(N2CCN(c3ccc(C(F)(F)F)cn3)CC2)nc1
normalized growth (locus YAR019C, strain CDC15, stronger effect = lower value): 0.974 | normalized growth (locus YBL105C, strain PKC1, stronger effect = lower value): 0.984 | normalized growth (locus YBR135W, strain CKS1, stronger effect = lower value): 0.969 | normalized growth (locus YBR136W, strain MEC1, stronger effect = lower value): 0.983 | normalized growth (locus YBR160W, strain CDC28, stronger effect = lower value): 0.964 | normalized growth (locus YDL017W, strain CDC7, stronger effect = lower value): 0.98 | normalized growth (locus YDL028C, strain MPS1, stronger effect = lower value): 0.949 | normalized growth [1]: 0.987 | normalized growth (locus YDL108W, strain KIN28, stronger effect = lower value): 0.966 | normalized growth (locus YDL132W, strain cdc53, stronger effect = lower value): 0.992 | normalized growth (locus YDL214C, strain PRR2, stronger effect = lower value): 0.927 | normalized growth (locus YDR052C, strain DBF4, stronger effect = lower value): 0.988 | normalized growth (locus YDR054C, strain cdc34, stronger effect = lower value): 0.994 | normalized growth (locus YDR226W, strain ADK1, stronger effect = lower value): 0.975 | normalized growth (locus YDR477W, strain SNF1, stronger effect = lower value): 0.862 | normalized growth (locus YER123W, strain YCK3, stronger effect = lower value): 0.879 | normalized growth (locus YER133W, strain GLC7, stronger effect = lower value): 0.916 | normalized growth (locus YFL009W, strain cdc4, stronger effect = lower value): 0.968 | normalized growth (locus YFL029C, strain CAK1, stronger effect = lower value): 0.971 | normalized growth (locus YFR003C, strain YPI1, stronger effect = lower value): 0.981 | normalized growth (locus YFR019W, strain FAB1, stronger effect = lower value): 0.862 | normalized growth (locus YFR028C, strain CDC14, stronger effect = lower value): 0.982 | normalized growth (locus YGR040W, strain KSS1, stronger effect = lower value): 0.865 | normalized growth (locus YGR052W, strain FMP48, stronger effect = lower value): 0.968 | normalized growth (locus YGR092W, strain DBF2, stronger effect = lower value): 0.722 | normalized growth [2]: 0.724 (active) | normalized growth (locus YHR079C, strain IRE1, stronger effect = lower value): 0.948 | normalized growth (locus YHR082C, strain KSP1, stronger effect = lower value): 0.966 | normalized growth (locus YHR205W, strain SCH9, stronger effect = lower value): 0.986 | normalized growth (locus YIL147C, strain SLN1, stronger effect = lower value): 0.973 | normalized growth (locus YJL095W, strain BCK1, stronger effect = lower value): 0.809 | normalized growth (locus YJL128C, strain PBS2, stronger effect = lower value): 1.02 | normalized growth (locus YJL157C, strain FAR1, stronger effect = lower value): 0.921 | normalized growth (locus YJR016C, strain ILV3, stronger effect = lower value): 0.976 | normalized growth (locus YJR066W, strain TOR1 (second series), stronger effect = lower value): 0.775 | normalized growth (locus YJR066W, strain TOR1, stronger effect = lower value): 0.879 | normalized growth (locus YKL048C, strain ELM1, stronger effect = lower value): 1.03 | normalized growth (locus YKL067W, strain YNK1, stronger effect = lower value): 0.91 | normalized growth (locus YKL101W, strain HSL1, stronger effect = lower value): 0.98 | normalized growth (locus YKL193C, strain SDS22, stronger effect = lower value): 0.983 | normalized growth (locus YKL203C, strain TOR2, stronger effect = lower value): 0.976 | normalized growth (locus YLR113W, strain HOG1, stronger effect = lower value): 0.991 | normalized growth (locus YLR133W, strain CKI1, stronger effect = lower value): 0.96 | normalized growth (locus YLR403W, strain SFP1, stronger effect = lower value): 0.9 | normalized growth (locus YML070W, strain DAK1, stronger effect = lower value): 0.917 | normalized growth (locus YMR001C, strain CDC5, stronger effect = lower value): 0.977 | normalized growth (locus YMR205C, strain PFK2 (second series), stronger effect = lower value): 0.952 | normalized growth (locus YMR277W, strain FCP1, stronger effect = lower value): 0.952 | normalized growth (locus YNL006W, strain LST8, stronger effect = lower value): 0.967 | normalized growth (locus YNL020C, strain ARK1, stronger effect = lower value): 0.95 | normalized growth (locus YNL161W, strain CBK1, stronger effect = lower value): 0.991 | normalized growth (locus YNL183C, strain NPR1, stronger effect = lower value): 1.01 | normalized growth (locus YNL207W, strain RIO2, stronger effect = lower value): 0.959 | normalized growth (locus YNL222W, strain SSU72, stronger effect = lower value): 0.956 | normalized growth (locus YNL307C, strain MCK1 (second series), stronger effect = lower value): 0.916 | normalized growth (locus YOL078W, strain AVO1, stronger effect = lower value): 0.982 | normalized growth (locus YOL136C, strain PFK27, stronger effect = lower value): 0.928 | normalized growth (locus YOR061W, strain CKA2, stronger effect = lower value): 0.943 | normalized growth (locus YOR119C, strain RIO1, stronger effect = lower value): 0.923 | normalized growth (locus YOR231W, strain MKK1, stronger effect = lower value): 0.904 | normalized growth (locus YOR329C, strain SCD5, stronger effect = lower value): 0.986 | normalized growth (locus YPL031C, strain PHO85, stronger effect = lower value): 0.876 | normalized growth (locus YPL153C, strain RAD53, stronger effect = lower value): 0.835 | normalized growth (locus YPL204W, strain HRR25, stronger effect = lower value): 0.828 | normalized growth (locus YPL209C, strain IPL1, stronger effect = lower value): 0.991 | normalized growth (locus YPL256C, strain CLN2, stronger effect = lower value): 0.983 | normalized growth (locus YPR025C, strain CCL1, stronger effect = lower value): 0.981 | normalized growth (locus YPR106W, strain ISR1, stronger effect = lower value): 1.01 | normalized growth (locus YPR111W, strain DBF20, stronger effect = lower value): 1.02 | normalized growth (strain NNK1, stronger effect = lower value): 0.984 | normalized growth (strain TSCII, stronger effect = lower value): 0.97

Cc1onc(-c2c(F)cccc2Cl)c1C(=O)N1CCN(c2ncccc2C(F)(F)F)CC1
normalized growth (locus YAL013W, strain DEP1, stronger effect = lower value): 0.98 | normalized growth (locus YBR229C, strain ROT2, stronger effect = lower value): 0.975 | normalized growth [1]: 0.977 | normalized growth (locus YDL134C, strain PPH21, stronger effect = lower value): 0.993 | normalized growth (locus YDR150W, strain NUM1, stronger effect = lower value): 0.972 | normalized growth (locus YEL061C, strain CIN8, stronger effect = lower value): 0.952 | normalized growth (locus YGR078C, strain PAC10, stronger effect = lower value): 1.01 | normalized growth [2]: 0.928 | normalized growth (locus YHR087W, strain rtc3, stronger effect = lower value): 0.964 | normalized growth (locus YJL187C, strain SWE1, stronger effect = lower value): 0.988 | normalized growth (locus YJR043C, strain POL32, stronger effect = lower value): 1 | normalized growth (locus YJR075W, strain HOC1, stronger effect = lower value): 1.01 | normalized growth (locus YKL190W, strain CNB1, stronger effect = lower value): 1 | normalized growth (locus YLR039C, strain RIC1, stronger effect = lower value): 0.993 | normalized growth (locus YLR058C, strain SHM2 (second series), stronger effect = lower value): 0.987 | normalized growth (locus YLR085C, strain ARP6, stronger effect = lower value): 1.02 | normalized growth (locus YLR262C, strain YPT6, stronger effect = lower value): 0.98 | normalized growth (locus YML094W, strain GIM5, stronger effect = lower value): 0.969 | normalized growth (locus YMR219W, strain ESC1, stronger effect = lower value): 0.984 | normalized growth (locus YMR263W, strain SAP30, stronger effect = lower value): 1.01 | normalized growth (locus YMR307W, strain GAS1, stronger effect = lower value): 1.07 | normalized growth (locus YNL153C, strain GIM3, stronger effect = lower value): 1 | normalized growth (locus YNL298W, strain CLA4 (second series), stronger effect = lower value): 0.965 | normalized growth (locus YNL322C, strain KRE1, stronger effect = lower value): 0.977 | normalized growth (locus YNR030W, strain Alg12, stronger effect = lower value): 0.99 | normalized growth (locus YPL055C, strain LGE1, stronger effect = lower value): 0.977 | normalized growth (locus YPL241C, strain CIN2, stronger effect = lower value): 1.08 | normalized growth (locus YPR135W, strain CTF4, stronger effect = lower value): 0.993

Reference: PubChem BioAssay AID1159580 (chemical genetic matrix, 2015)
